Screens (PubChem BioAssay)
HCV inhibitor: qHTS Assay for Inhibitors of Hepatitis C Virus (HCV); Huh7.5.1 HCVcc-Cre infection, luciferase reporter, 44 h; Potency, µM (highest dose often 41.8 µM), without a hit: top-dose activity change, negative = inhibition, most hits filed as inhibitors; 340,000 tested, 3.4% active; note: potency is the fitted concentration of half-maximal effect
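Luciferase read-out (15 sec integration) after a 15 min room-temperature substrate step quantifies HCVcc-Cre infection. Cells, 1,000 per well, had compound added 4 h post-plating, then virus at ~0.5 moi, and were cultured 44 h.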
FMDV inh: High Throughput Screening for Foot and Mouth Disease Virus Antivirals. FMDV antiviral cell-based qHTS. Potency, µM (titrated, usually from 57.9 µM), for inactives: at the highest dose activity change, negative = inhibition, most hits filed as inhibitors. 410,000 tested, 1.2% active. AID 1159524, 2015; calls by dose curve; tested in HEK293T cells; note: read-out not given here; potency is the fitted concentration of half-maximal effect; nearly all actives have a fitted effect of over 45% in size
HCMV antiviral: qHTS Assay for inhibitors of the human cytomegalovirus (HCMV). AID 1259415, 2018. 410,000 tested, 4.5% active. HFF cells, HCMV-luciferase reporter, 72 h; stronger effect = lower value. activity change, negative = inhibition, % at 57.5 µM; in the data active = activity change below about -60%; inconclusive = no clear call, values can overlap the other calls; inactive = above about -39%
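Human foreskin fibroblasts infected with luciferase-reporter HCMV at MOI 1 PFU/cell, compounds at two doses. Luciferase measured 72 h post infection; normalized to buffer-only basal and Salinomycin (10uM) controls.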
Sm TGR inh: qHTS Assay for the Inhibitors of Schistosoma Mansoni Peroxiredoxins | Schistosoma mansoni thioredoxin glutathione reductase (TGR), Q962Y6 | purified TGR, DTNB reduction, TNB absorbance 405 nm | Potency, µM (top dose mostly 114 µM), for inactives: at the highest dose activity change, negative = inhibition, hits mostly inhibitors | 360,000 tested, 3% active | AID 485364, 2010; note: potency is the fitted concentration of half-maximal effect; nearly all actives have a fitted effect of over 60% in size
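TGR 20 nM + NADPH 100 uM (dispensed conc.), cpd preinc 15 min RT; start with NADPH (500 uM addition) then DTNB (15 mM addition). Kinetic TNB absorbance, 405 nm filter. Four-parameter Hill fit across titration.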
VACV Venus inh: qHTS for Stage-Specific Inhibitors of Vaccinia Orthopoxvirus: Venus Reporter Primary qHTS. Vaccinia virus Venus reporter expression, fluorescence. Potency, µM (top dose mostly 36.5 µM), without a hit: top-dose activity change, negative = inhibition, actives largely listed as inhibitors. 330,000 tested, 0.46% active. AID 720580, 2013; calls by dose curve; tested in A549 cells; note: potency is the fitted concentration of half-maximal effect; nearly all actives have a fitted effect of over 30% in size
VACV mCherry inh: qHTS for Stage-Specific Inhibitors of Vaccinia Orthopoxvirus: mCherry Reporter Primary qHTS | Vaccinia virus mCherry reporter infection, fluorescence | 310,000 tested, 0.63% active | Potency, µM (top dose mostly 36.5 µM), for the others: at the highest dose activity change, negative = inhibition, actives largely listed as inhibitors | AID 720579, 2013; calls by dose curve; tested in A549 cells; note: potency is the fitted concentration of half-maximal effect; nearly all actives have a fitted effect of over 35% in size
The depositor's hits bear a star; i = inactive; u = inconclusive; x = no result given; [ ] = dose if it differs, or a comment. Most compounds without a hit are left out; they make up all but 9.3% or so of the library. Unless noted, calls come from the whole dose curve; as a rule, active = well fitted curve in the direction sought with a large enough effect; inconclusive = small, poorly fitted or top-dose-only effect, or another doubt; inactive = no such curve, though single readings can be large; an effect the other way counts as inactive or inconclusive. % is set by controls: 0 for no effect and ±100 for the full control effect.

SMILES	HCV inhibitor	FMDV inh	HCMV antiviral	Sm TGR inh	VACV Venus inh	VACV mCherry inh
Cc1[nH]c(=O)c(C(=O)/C=C/c2ccccc2F)c2c1CCCC2	2.51µM*	14.1µM*	-101.9*	100µM*	x	x
CC(=O)/C(C#N)=C1\NC(=O)C(Cc2ccccc2)S1 (stereo unspecified)	-4.8%	59.5%	-99.3*	1.8%	118.7%	u
Cc1ccc(NC(=O)NNC(=O)COc2ccc(Cl)cc2)cc1	10.8%	-3.6%	7.2	x	x	x
O=S1(=O)CCOC[C@H](Cc2ccccc2)N1Cc1ccc(F)cc1	17.3%	-15.3%	-66.8*	x	u	-2.5%
O=C(Nc1ccc(N2CCOCC2)c(Cl)c1)c1ccc(Br)o1	10µM*	-7.0%	29.3	-0.5%	-16.8%	-26.4%
COc1ccc(CN(C)CCCn2cnc3c(OCc4ccccc4)ncnc32)cc1	-13.1%[8.37 µM]	-20.1%	-97.3*	x	-15.5%	u
CCc1ccc(S(=O)(=O)c2nnn3c2nc(N2CCC(C)CC2)c2cc(Cl)ccc23)cc1	x	-12.7%	11.8	5.3%	-13.2%	i
COc1ccccc1CNC(=O)CC(c1ccc(F)cc1)N1Cc2ccccc2C1=O (stereo unspecified)	x	20.3%	-73.3*	7.9%	-5.9%	-4.6%
Cc1ccc(S(=O)(=O)SCCCSS(=O)(=O)c2ccc(C)cc2)cc1	u	-8.0%	-3.7	x	3.1%	i
C[C@H]1[C@H](C)CC[C@]2(C)CC[C@]3(C)C(=CC(=O)C4[C@@]5(C)CC[C@H](O)C(C)(C)C5CC[C@]43C)[C@H]12 (stereo partly specified)	3.9%[8.37 µM]	-18.5%	-8.4	-4.7%	5.9%	i
Cc1cc(Br)c(NC(=O)COn2nnc3ccc(S(C)(=O)=O)cc32)c(Br)c1	0.2%	-22.8%	-29.9	-6.3%	-11.6%	i
O=C1C2Sc3[nH]c(=O)sc3C(c3ccccc3)C2C(=O)N1c1ccccc1 (stereo unspecified)	-8.4%	-5.8%	-10.8	-14.5%	1.6%	-14.0%
O=C(NCCCc1nc2ccccc2n1Cc1cccc(Cl)c1)c1ccco1	x	u	-75.9*	-17.8%	-7.6%[7.34 µM]	-2.6%[7.34 µM]
Cc1cc(=O)oc2cc(OCC(=O)Nc3c(Cl)cccc3C(F)(F)F)ccc12	0.0%	-20.2%	-30.3	-21.5%	12.6%	i
COc1ccc(C(CNC(=O)c2c(C)nn(Cc3ccccc3)c2Cl)N2CCOCC2)cc1 (stereo unspecified)	-5.6%	-18.7%	0.0	-23.3%	x	x
COc1ccccc1CCn1cnc(-c2ccc(OC)c(OC)c2)c1C(C)C	x	u	-108.5*	x	-14.3%	1.9%
O=C(Cc1coc2cc3c(cc12)CCC3)OCC(=O)N1CCCC1=O	6.0%	14.1µM*	21.5	-6.2%	-10.9%	i
CC(=O)Nc1cccc(-c2csc(Nc3ccc(Cl)cn3)n2)c1	11.2µM*	4.9%	94.7	x	u	-3.5%
O=C(NCCNC(=O)c1cc(OCC(F)(F)F)ccc1OCC(F)(F)F)Nc1cccc(C(F)(F)F)c1	u	-2.4%	37.3	21.3%	x	x
COc1ccc(Cl)cc1NS(=O)(=O)c1cccc(C(=O)NCC(c2ccco2)N2CCCC2)c1 (stereo unspecified)	-17.2%	23.8%	-22.2	-19.9%	-27.4%	-7.3%
C=CCN(c1ccccc1)S(=O)(=O)c1cccc(C(=O)N2CCN(c3ncccn3)CC2)c1	u	u	-34.1	6.1%	-11.6%	-9.1%
CC(C)(C)c1ccc(-c2csc(NNC3=NCCCCC3)n2)cc1	25.1µM*	29.4%	-4.6	19.6%	x	x
Cn1cccc1C(=O)OCC(=O)N1CCN(c2ccccc2)CC1	0.9%	0.0%	23.1	x	0.8%	i
CCN(CC)c1ccc(NC(=O)COC(=O)CCc2cc(OC)c(OC)c(OC)c2)cc1	x	-13.8%	-32.6	x	4.8%	-7.7%
Cc1ccc(-c2cn(-c3ccc(OC(F)F)cc3)c3[n+]2CCCCC3)cc1	-6.2%	-5.5%	-88.6*	6.8%	-16.3%	-3.7%
SMILES	HCV inhibitor	FMDV inh	HCMV antiviral	Sm TGR inh	VACV Venus inh	VACV mCherry inh
O=C(NCc1ccccc1)c1cc(C2CCCCN2S(=O)(=O)c2ccccc2)on1 (stereo unspecified)	x	1.2%	-18.9	x	-8.2%	27.5%
COc1cccc(CN(C)CC2CCCN(CCc3ccccc3C)C2)c1 (stereo unspecified)	11.2µM*	-22.6%	-21.1	14.3%	x	x
N#Cc1c(-c2ccccc2)cc(-c2ccc3c(c2)OCO3)[nH]c1=O	31.6%	-12.5%	10.2	-0.5%	-3.9%	-13.0%
Cc1ccc(C(Nc2ccccn2)c2ccc3cccnc3c2O)cc1 (stereo unspecified)	x	-8.7%	-64.3*	1µM*	u	11.2µM*
COc1ccc(C(=O)O/N=C(\N)c2ccc(OC)c(OC)c2)c(OC)c1	12.6µM*	16.1%	x	-2.2%	x	x
CN1C(=O)CC(N2CCN(C(=O)CN3CCCC3)CC2)C1=O (stereo unspecified)	1.6%	-7.6%	-11.8	-4.3%	x	x
O=C(Nc1ccc(Cl)cc1)NC1CCCC1Cc1ccco1 (stereo unspecified)	-19.0%	0.0%	x	44.7µM*	-16.5%	-6.6%
O/N=C(/CBr)c1ccc2ccccc2c1	x	x	x	x	-13.2%	i
CCOC(=O)c1cn2c(C)cccc2n1	-12.6%	-2.6%	0.9	-3.5%	-6.5%	i
Cc1ccc(C(=O)N/C(=C\c2ccc(-c3cccc([N+](=O)[O-])c3)o2)C(=O)NCCCN(C)C)cc1	u	-7.7%	-39.5	-0.4%	u	u
O=c1cc(CCl)nc2sc3ccccc3n12	7.3%	-5.3%	u	39.8µM*	-6.5%	-9.0%
CC1CCCCN1C(=S)Nc1ccc2nc3n(c(=O)c2c1)CCCCC3 (stereo unspecified)	u	22.8%	-104.0*	u	-0.1%	-13.5%
Cc1cccc(N2CCN(C(=O)c3ccc4c(c3)NC(=O)C(CSCc3cccc(F)c3)N4)CC2C)c1 (stereo unspecified)	-18.3%	-26.5%	-82.8*	0.0%	x	x
COc1ccc(OC)c2c1C(=O)C(Cl)=C(Cl)C2=O	u	20µM*	-91.2*	u	x	x
COc1cccc(C2C=C(c3ccccc3)Nc3c(C(=O)Nc4ccccc4)cnn32)c1OC (stereo unspecified)	x	-15.1%	u	0.8%	-18.6%	-21.2%
O=C(CN1C(=O)/C(=C/c2ccc(Cl)cc2)SC1=S)NC1C=CS(=O)(=O)C1 (stereo unspecified)	1.9%	0.0%	-30.6	-1.7%	x	x
Cc1ccc(S(=O)(=O)N2C[C@H]3n4c(=O)ccc(=O)n4C[C@H](OC(=O)NCC4CCCCC4)[C@@]3(O)C2)cc1	x	31.6µM*	-102.2*	x	u	u
COCCn1c(C)cc(/C=C2/NC(=O)N(Cc3ccc(C)cc3)C2=O)c1C	u	49.1%	-23.8	-33.3%	-12.9%	-5.2%
CCOc1ccccc1NC(=O)NCc1ccccc1F	11.2µM*	21.0%	-35.2	12.1%	x	x
